The text below walks through data of PubChem BioAssay (NCATS).

Molecules are shown by their SMILES. Results filed as inconclusive are left out. Values without a mark were called inactive. Calls of active or inactive are those of the source. The call rests on the fitted dose curve; in most records, active means well fitted cell-killing curve with a large enough effect; inconclusive means small, poorly fitted or top-dose-only effect, or effect the other way; inactive means no such curve, though single readings can be large or run the other way.
Potency means the concentration at half of the fitted maximal effect.

The experiment in a line: Quantitative High-Throughput drug screen in 47 multiple myeloma cell lines against the NCATS MIPE library collection: VP6_DJ cell viability assay (AID 1919867). Further: nearly all actives have a fitted effect of over 40% in size. As to conditions: ATP luminescence, 48 h; series mostly up to 45.8 µM; viability (% of DMSO): at the top concentration. From the text: PI: Beverly A. Mock Ph.D.
Laboratory of Cancer Biology and Genetics,
Center for Cancer Research, National Cancer Institute,
National Institute of Health, Bethesda, Maryland
Drug resistance and disease progression are common in multiple myeloma (MM) patients, underscoring the need for new therapeutic combinations. […] We hypothesized that effective combinations would reduce MYC expression and enhance p16 activity. […] These preclinical data identify potentially useful drug combinations for evaluation in drug-resistant MM and reveal potential mechanisms of combined drug sensitivity.
Described herein is the primary MIPE qHTS used to cherrypick compounds. Validated compounds were then further tested for potential synergistic activiy.
[1] Peat TJ, Gaikwad SM, Dubois W, Gyabaah-Kessie N, Zhang S, Gorjifard S, Phyo Z, Andres M, Hughitt VK, Simpson RM, Miller MA, Girvin AT, Taylor A, Williams D, D'Antonio N, Zhang Y, Rajagopalan A, Flietner E, Wilson K, Zhang X, Shinn P, Klumpp-Thomas C, McKnight C, Itkin Z, Chen L, Kazandijian D, Zhang J, Michalowski AM, Simmons JK, Keats J, Thomas CJ, Mock BA. Drug combinations identified by high-throughput screening promote cell cycle transition and upregulate Smad pathways in myeloma. Cancer Lett. 2023 Aug 1;568:216284. doi: 10.1016/j.canlet.2023.216284. Epub 2023 Jun 24. PMID: 37356470; PMCID: PMC10408729.
SEQUENCE No. (e.g., 1, 2, 3, etc.); […] (e.g., Cells, Incubation, Reagent, etc.); VALUE and DESCRIPTION.
1; Cells; 5 uL; white, solid bottom 1536-well Greiner assay plate.
2; Compounds; 23 nL; Kalypsis pin tool (Wako USA) equipped with a 1536-well pin head to transfer to the assay plates.
3; Incubation; 48 hours; 37C incubation.
4; Reagent;5uL; CellTiter Glo (Promega).
5; Detector; 425V; Luminescence; Viewlux PerkinElmer.
NOTES (numbers refer to Sequence numbers above)
1. The cell-based screening methods employed in this study were like those previously published. Briefly, the corresponding myeloma cell lines were screened in 1,536-well plates with 500 cells, 5-uL per well for inhibition of cell viability (assessed by measuring ATP levels with CellTiterGlo).
2. NCATS MIPE 4.0 library of approved and investigational drugs were added using the Kalypsis pin tool. Wells treated with DMSO only for 100% viability and media only for 0% viability were used as controls.
3. The assay plates were covered and incubated for 48 hours in a 37C, 5% CO2 incubator with controlled humidity.
4. After 48 hours, CellTilter-GloTM luminescent substrate mix (Promega) reagent was added to the assay plate and plates we incubated for 5 min at room temperature.
5. Signal was measured as median relative luminescence units on a ViewLux (PerkinElmer) multiplate reader.
[1] Heske CM, Davis MI, Baumgart JT, Wilson K, Gormally MV, Chen L, Zhang X, Ceribelli M, Duveau DY, Guha R, Ferrer M, Arnaldez FI, Ji J, Tran HL, Zhang Y, Mendoza A, Helman LJ, Thomas CJ. Matrix Screen Identifies Synergistic Combination of PARP Inhibitors and Nicotinamide Phosphoribosyltransferase (NAMPT) Inhibitors in Ewing Sarcoma. Clin Cancer Res. 2017 Dec 1;23(23):7301-7311. doi: 10.1158/1078-0432.CCR-17-1121. Epub 2017 Sep 12. PMID: 28899971; PMCID: PMC6636827.
For the compound `CCCCCCCCCCCCCCCC(=O)O[C@H]1[C@@H](O)[C@@H](O)[C@@H]([C@H](NC(=O)[C@@H]2C[C@@H](CCC)CN2C)[C@H](C)Cl)O[C@@H]1SC`, the “viability (% of DMSO)” value was 125%.
For `O=C(c1ccc(C=Cc2n[nH]c3ccccc23)cc1)N1CCNCC1`, the Potency is 3.72 µM (active).
Take `N#CC(c1ccc(Cl)cc1)c1c(Cl)cc(-n2ncc(=O)[nH]c2=O)cc1Cl` (stereo not given): the Potency was 20.9 µM (active).
`CN(C)S(=O)(=O)c1ccc2c(c1)C(=Cc1cc3c([nH]1)CCCC3)C(=O)N2`: the Potency is 2.64 µM (active).
The same measure, in the same setting: to `CN(C(Cc1ccc(OS(=O)(=O)c2cccc3cnccc23)cc1)C(=O)N1CCN(c2ccccc2)CC1)S(=O)(=O)c1cccc2cnccc12` (stereo not given) belongs 3.72 µM (active).
For the compound `CC1CNc2c(cccc2S(=O)(=O)N[C@@H](CCCN=C(N)N)C(=O)N2CC[C@@H](C)C[C@@H]2C(=O)O)C1` (stereo not given in full), the “viability (% of DMSO)” value is 144%.
On to `CCNC(=O)c1noc(-c2cc(C(C)C)c(O)cc2O)c1-c1ccc(CN2CCOCC2)cc1`, for which the Potency is 0.0372 µM (active).
As to `CCC(=C(CC)c1ccc(O)cc1)c1ccc(O)cc1`, the Potency is 18.7 µM (active).
On the same count and under the same terms, in the case of `Cc1cc(OCCCS(C)(=O)=O)cc(C)c1-c1cccc(COc2ccc3c(c2)OC[C@H]3CC(=O)O)c1` it was 2.35 µM (active).
For the compound `CCCCn1c(=O)n(Cc2ccccc2F)c(=O)c2[nH]c(Cc3ccc(NC(C)=O)cc3)nc21`, the “viability (% of DMSO)” value is 75.2%.
For the compound `O=C(O)C1=CO[C@@H](O[C@@H]2O[C@H](CO)[C@H](O)[C@H](O)[C@H]2O)[C@@H]2C(CO)=CC[C@H]12`, the “viability (% of DMSO)” value is 138%.
On to `CN1[C@H]2CC[C@H]1CC(OC(=O)c1c[nH]c3ccccc13)C2` (stereo not given in full), for which the Potency was 8.33 µM (active).
Still for that read-out and setting: to `C[C@@H]1[C@H](O)[C@@H](C)C=CC=CC=CC=CC=CC=CC=C[C@H](O[C@@H]2O[C@H](C)[C@H](O)[C@H](N)[C@@H]2O)C[C@@H]2O[C@](O)(C[C@@H](O)C[C@@H](O)[C@H](O)CC[C@@H](O)C[C@@H](O)CC(=O)O[C@H]1C)C[C@H](O)[C@@H]2C(=O)O` belongs 3.72 µM (active); to `Cn1cc(-c2ccc3nnc(Sc4ccc5ncccc5c4)n3n2)cn1`, 18.7 µM (active); to `NCc1c[nH]c(=S)n1[C@H]1CCc2c(F)cc(F)cc2C1`, 3.32 µM (active).
With `CCCCCCCCCCCCCC(=O)N[C@H](CO)[C@H](O)c1ccc([N+](=O)[O-])cc1`, the Potency is 26.4 µM (active).
As for `C[C@H]1[C@H](O)O[C@@H]2O[C@@]3(C)CC[C@@H]4[C@H](C)CC[C@@H]1[C@@]24OO3`, the Potency was 1.48 µM (active).
Take `Cc1ccc(S(=O)(=O)OCC(=O)Nc2ccc(C(=O)O)c(O)c2)cc1`: the Potency was 16.6 µM (active).
On the same count and under the same terms, to `CC(C)C[C@@H](C(=O)N[C@H](C(=O)OC1CCCC1)c1ccccc1)[C@H](O)C(=O)NO` belongs 16.6 µM (active).
As to `CCCCC(C=O)NC(=O)C(CC(C)C)NC(=O)OCc1ccccc1` (stereo not given), the “viability (% of DMSO)” value was 145%.
The same measure, in the same setting: to `CC1(C)[C@H]2CC[C@]3(C)[C@@H](C(=O)C=C4[C@@H]5C[C@@](C)(C(=O)O)CC[C@]5(C)CC[C@]43C)[C@@]2(C)CC[C@@H]1O` belongs 139%.
For `CN1CCC[C@H]1CCO[C@](C)(c1ccccc1)c1ccc(Cl)cc1`, the Potency is 18.7 µM (active).
`CC=C(C(=CC)c1ccc(O)cc1)c1ccc(O)cc1`: the Potency is 18.7 µM (active).
As to `O=c1[nH]c(=O)n([C@H]2C[C@@H](O)[C@@H](CO)O2)cc1I`, the “viability (% of DMSO)” value is 99.9%.
The same measure, in the same setting: in the case of `CC(=O)Nc1cccc(-n2c(=O)n(C3CC3)c(=O)c3c(Nc4ccc(I)cc4F)n(C)c(=O)c(C)c32)c1` it was 102%.
`Cc1cc(C(C)Nc2ccccc2)c2nc(N3CCOCC3)cc(=O)n2c1` (stereo not given): the Potency is 3.32 µM (active).
Same read-out and setting: in the case of `COc1nccc(-c2c(-c3ccc(F)cc3)ncn2C2CCNCC2)n1` it was 1.18 µM (active); in that of `O=C1NC(=O)C(c2cnc3ccccn23)=C1c1cn2c3c(cccc13)CN(C(=O)N1CCOCC1)CC2`, 5.26 µM (active).
Same read-out and setting: to `Oc1cc(O)cc(C=Cc2ccc(O)c(O)c2)c1` belongs 10.5 µM (active); to `CNC(=O)c1cc(Oc2ccc(NC(=O)Nc3ccc(Cl)c(C(F)(F)F)c3)c(F)c2)ccn1`, 2.96 µM (active).
On the same count and under the same terms, in the case of `COC1CCC(C(=O)c2ccc3nc4c(cc3c2)CCCO4)CC1` (stereo not given) it was 13.2 µM (active).
In the case of `O=C(O)Cc1cccc(OCCCN(Cc2cccc(C(F)(F)F)c2Cl)CC(c2ccccc2)c2ccccc2)c1`, the Potency is 16.6 µM (active).
Still for that read-out and setting: to `COc1ccc2c(c1)c(C1=C(c3c[nH]c4ccccc34)C(=O)NC1=O)cn2CCCN(C)C` belongs 20.9 µM (active); to `CCN1CCN(c2ccc(Nc3cc(N(C)C(=O)Nc4c(Cl)c(OC)cc(OC)c4Cl)ncn3)cc2)CC1`, 23.5 µM (active); to `CN1CCC(COc2cnc(-c3cccc(Cn4nc(-c5cccc(C#N)c5)ccc4=O)c3)nc2)CC1`, 0.59 µM (active).
Still for that read-out and setting: in the case of `COc1ccc2cc1Oc1ccc(cc1)C[C@H]1c3cc(c(OC)cc3CCN1C)Oc1c(OC)c(OC)cc3c1[C@H](C2)N(C)CC3` it was 11.8 µM (active); in that of `COc1cc2nc(-c3cc(F)ccc3O)nc(N[C@@H]3CNC[C@@H]3C(C)(C)O)c2cc1OC`, 5.26 µM (active); in that of `CC(C)CN(C[C@H](O)[C@H](Cc1ccccc1)NC(=O)O[C@H]1CCOC1)S(=O)(=O)c1ccc(N)cc1`, 20.9 µM (active).
Turning to `CN1CCN(c2cccc(Nc3nc4c(-c5ccc(S(C)(=O)=O)cc5)cccn4n3)c2)CC1`, the Potency is 0.743 µM (active).
The same measure, in the same setting: in the case of `OC1CCC(Nc2ncc3nc(Nc4c(F)cc(F)cc4F)n([C@@H]4CCOC4)c3n2)CC1` (stereo not given in full) it was 11.8 µM (active).
